# Source: PubChem BioAssay
# PABP FP inh: PABP-poly(A) binding inhibition | PABP-poly(A) RNA binding, fluorescence polarization | P11940 | inhibition, % at 35 µM | 1% of 290,000 active;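 further: calls also rest on retests at 20 µM and on dose response follow-up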
# Target sequence (P11940 whole entry, looked up): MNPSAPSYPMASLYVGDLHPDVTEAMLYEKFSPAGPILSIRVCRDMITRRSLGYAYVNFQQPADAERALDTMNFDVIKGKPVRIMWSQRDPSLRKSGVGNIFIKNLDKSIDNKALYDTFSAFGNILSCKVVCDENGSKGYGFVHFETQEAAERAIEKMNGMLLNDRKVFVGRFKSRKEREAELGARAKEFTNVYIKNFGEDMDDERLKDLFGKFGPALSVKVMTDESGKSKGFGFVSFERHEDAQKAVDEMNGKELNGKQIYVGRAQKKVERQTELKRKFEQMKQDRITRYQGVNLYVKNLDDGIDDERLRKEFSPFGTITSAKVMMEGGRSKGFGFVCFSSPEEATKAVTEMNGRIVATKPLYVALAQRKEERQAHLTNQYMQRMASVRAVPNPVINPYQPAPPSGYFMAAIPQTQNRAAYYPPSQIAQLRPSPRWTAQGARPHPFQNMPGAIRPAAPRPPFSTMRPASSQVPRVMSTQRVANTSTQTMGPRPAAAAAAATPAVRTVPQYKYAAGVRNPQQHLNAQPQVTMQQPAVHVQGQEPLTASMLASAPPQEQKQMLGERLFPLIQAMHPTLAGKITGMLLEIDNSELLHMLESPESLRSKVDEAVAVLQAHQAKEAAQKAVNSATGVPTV
# PERK inh: blocks human PERK kinase; Q9NZJ5; CHO PERK-DD fusion, SEAP luminescence translation reporter; inhibition, % at 5.6 µM; 0.17% of 220,000 active;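 active means inhibition above the mean inhibition of all tested compounds plus 3 SD, set separately per screening campaign, cut at about 2.9% in these data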;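 further: PERK kinase domain activated by AP20187 dimerizer at 100 nM; 0% = DMSO with dimerizer and 100% = rapamycin at 8.4 µM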
# MLLE-PAM2 inh: blocks PAM2 peptide binding to the PABP1 MLLE domain. P11940. GST-MLLE / FITC-PAM2 fluorescence polarization. inhibition, % at 20 µM. 0.36% of 360,000 active. AID 588489; in the data active means inhibition above about 35%, passing the limit was not always enough;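 further: plate controls were DMSO wells with GST-MLLE for no effect and wells lacking GST-MLLE protein for full effect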
# GRK2 aptamer HTS: inhibitors of human GRK2 displacing RNA aptamer. P25098. bead flow cytometry, FAM-aptamer displacement from GRK2. inhibition of aptamer binding, % at 10 µM. 0.59% of 330,000 active;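 active means inhibition of aptamer binding above 40%, roughly 3 SD of noise, on plates passing a quality check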;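 further: median bead fluorescence of bound FAM aptamer so fluorescent compounds give negative values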
# eIF4H FP inh: inhibitors of RNA binding by human eIF4H; Q15056; eIF4H fluorescence polarization binding assay; inhibition, % at 35 µM; 0.94% of 290,000 active;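 further: calls also rest on retests at 20 µM and on dose response follow-up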
# GRK2 inh confirm: human GRK2 inhibition confirmation, cherry pick 1 | 4% of 2,000 active | aptamer displacement, % at 10 µM | shares compounds with GRK2 aptamer HTS | bead-bound GRK2, FAM-aptamer displacement, flow cytometry | AID 504451;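 active means aptamer displacement above 40%, near three times the noise of non-fluorescent compounds, on plates passing quality checks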;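 further: negative values mostly reflect intrinsic compound fluorescence rather than true enhancement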
# Aptamer quench SP: quenches fluorescent RNA aptamer, GRK2 hit artifact | 2,000 tested, under 10 active | fluorescence response (% of DMSO), % at 10 µM | Carboxyfluorescein RNA aptamer on beads, flow cytometry quenching; stronger effect = lower value | shares compounds with GRK2 aptamer HTS;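 active means compounds that quench the bead-bound fluorescent RNA probe, cutting fluorescence to under half of the solvent control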;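 further: counterscreen run without GRK2 so only probe quenching by compound is measured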
# GRK2 confirm 2: confirmation of human GRK2 inhibitors binding RNA aptamer site | 360 tested, under 10 active | inhibition of aptamer binding, % at 10 µM | AID 504782 | bead-bound GRK2, FAM-aptamer displacement, flow cytometry | shares compounds with GRK2 aptamer HTS;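 active means inhibition of aptamer binding above 40%, about triple the noise seen with nonglowing compounds, on plates passing quality control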;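 further: negative values mostly come from compounds that fluoresce themselves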
# FAM quench SP: aptamer fluorescence quenching in GRK2 counter-screen. shares compounds with GRK2 aptamer HTS. carboxyfluorescein RNA aptamer beads, flow cytometry quenching; stronger effect = lower value. fluorescence response vs DMSO, % at 10 µM. 360 tested, under 10 active. AID 588494;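 active means response vs DMSO under 50%, meaning signal dropped by over half, treated as fluorescence quencher; inconclusive means no clear call, values can overlap the other calls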;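 further: labelled aptamer on streptavidin beads without GRK2 as a quench counter-screen; 100% = bead fluorescence of DMSO wells and lower means quenching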
# Active calls of the source: *; ? = inconclusive; · = no result given. Shown are actives, neighbours in structure and some others; about 1.9% of the full set was active somewhere. Unless noted, how the calls were made is not given here.
SMILES,PABP FP inh,PERK inh,MLLE-PAM2 inh,GRK2 aptamer HTS,eIF4H FP inh,GRK2 inh confirm,Aptamer quench SP,others
COc1ccc(-c2ccc(SCC(=O)NCc3ccco3)nn2)cc1OC,-4.1,-0.3,23.4,2.0,1.7,·,·,
O=C(NCc1ccccn1)C1COc2ccccc2O1 (stereo not drawn),2.7,0.8,-3.4,90.0*,-4.3,3.4,89.4,
CCOC(=O)/C=C1\SCC(=O)N1CC(=O)NCc1ccc(OC)c(OC)c1,-3.9,-0.5,-30.3,95.0*,1.2,0.6,98.1,
CCOC(=O)CC(NC(=O)c1cc2cc(Br)ccc2oc1=O)c1cccc([N+](=O)[O-])c1 (stereo not drawn),-6.9,0.1,1.8,78.0*,-0.3,·,·,GRK2 confirm 2=2.8;FAM quench SP=99.0
O=c1ccn([C@@H]2O[C@H](CNCc3ccc(-n4cccn4)cc3)[C@@H](O)[C@H]2O)c(=O)[nH]1,·,·,1.9,·,·,·,·,
Cc1ccc(-c2nc(CS(=O)(=O)CC(=O)N3CCCCCC3)c(C)o2)cc1,-2.4,-0.2,-7.2,73.0*,6.4,-4.4,102.9,
CCCN1CCC(C(=O)NC(c2ccc(Cl)cc2)c2ccsc2)CC1 (stereo not drawn),·,·,6.2,·,·,·,·,
COC(=O)[C@@]1(Cc2ccccc2)[C@H]2C(=O)N(Cc3ccccc3)C(=O)[C@H]2[C@H]2CN=C(SCC(=O)c3ccccc3)N21,·,·,18.9,0.0,·,·,·,
O=[N+]([O-])c1c(Nc2cccc(O)c2)cc(Cl)c2nonc12,2.1,·,32.6,2.0,-5.1,·,·,
CC[C@@]1(C(=O)OC)N[C@H](CN(C)C(=O)Nc2ccc(OC)cc2)[C@@H]2C(=O)N(Cc3ccccc3)C(=O)[C@@H]21,·,·,-4.6,2.0,·,·,·,
CCCn1c(CN2CCCCC2CC)nc2c1c(=O)n(C)c(=O)n2C (stereo not drawn),0.5,1.1,-12.5,47.0*,-8.0,0.9,99.6,
Cc1ccc(-c2ccc(CCC(=O)O)n2CC(=O)O)cc1,49.8,1.4,9.1,89.0*,37.7,2.8,98.4,
Cc1ccc(S(=O)(=O)N2CCCCC2)cc1NC(=O)Cn1cnnn1,9.5,-0.2,3.1,0.0,-5.5,·,·,
O=C(NCc1ccco1)C1CCCN1C(=O)NCc1ccccc1 (stereo not drawn),8.9,1.9,-5.4,0.0,5.9,1.1,97.3,
CC1CCCN(S(=O)(=O)c2ccc(NC(=O)C3CC(=O)N(c4ccccc4)C3)cc2)C1 (stereo not drawn),3.9,·,-10.9,100.0*,3.6,2.6,102.3,
Cc1cc(N2CCOCC2)ccc1/C=C1\NC(=O)N(CC(=O)Nc2ccccc2C)C1=O,5.9,0.2,-20.2,0.0,-3.6,1.6,99.8,
Oc1c(N=Nc2ccc(F)cc2)ccc2ccccc12,17.0,·,-31.1,2.0,50.5,·,·,
COc1ccccc1-n1cnnc1SCC(=O)N1CCN(S(=O)(=O)c2ccccc2)CC1,-3.7,-0.8,0.2,0.0,2.9,·,·,
Cc1cccc2c(C(=O)n3cccn3)cc(-c3ccccc3Cl)nc12,13.1,0.3,15.9,3.0,11.5,-0.5,98.1,
COc1ccc(C(=O)NCc2ccc3c(c2)OCO3)cc1,0.5,0.5,-10.2,1.0,-3.8,·,·,
COc1ccc(NC(=O)CN2C(=O)COc3ccccc32)cc1OC,0.1,·,5.8,1.0,-5.9,·,·,
O=C(Nc1ccc(Cl)c(C(F)(F)F)c1)C1Cc2c(-c3ccccc3)ccnc2O1 (stereo not drawn),·,·,-0.6,·,·,·,·,
O=C(/C=C/c1ccccc1)NCc1ccco1,-3.8,0.7,-9.3,2.0,-6.3,·,·,
O=C(O)c1cc(N/N=C/C=C/c2ccccc2[N+](=O)[O-])ccc1Cl,23.9,0.0,12.7,2.0,4.5,·,·,
COc1ccc(Cl)cc1C(=O)Nc1cccc(-c2ccc3nncn3n2)c1,-10.9,0.0,-185.6,60.0*,-34.5,17.4,96.3,
SMILES,PABP FP inh,PERK inh,MLLE-PAM2 inh,GRK2 aptamer HTS,eIF4H FP inh,GRK2 inh confirm,Aptamer quench SP,others
COc1ccc(OC)c(N/C(C)=C/C(=O)c2ccccc2)c1,0.2,0.7,10.5,3.0,1.2,·,·,
COCCNCc1nc2sc(C)c(-c3ccccc3)c2c(=O)[nH]1,8.6,-1.0,-7.3,0.0,-3.8,·,·,
OC(COc1ccc(C2C=CCC2)cc1)CN1CCCCC1 (stereo not drawn),-3.1,-0.4,-16.2,62.0*,5.5,-74.7,105.4,
CCNC(=O)C1(C)CCN1Cc1cc(-c2ccccc2)n(C)n1 (stereo not drawn),·,·,-1.9,·,·,·,·,
CCn1c(=S)sc2c(=O)n(CC(=O)Nc3ccccc3C(F)(F)F)c(C)nc21,-50.1,·,-3.0,59.0*,1.9,-11.8,97.5,
COc1ccc(Cc2nnc(SCC(=O)Nc3ccccc3C)n(N)c2=O)cc1,·,·,2.3,100.0*,·,-4.3,95.7,
CC1(C(=O)NS(=O)(=O)c2ccc(Cl)s2)CCN1C(=O)C1CCCCC1 (stereo not drawn),·,·,-2.5,·,·,·,·,
N#C/C(=C\c1c(N2CCC(C(N)=O)CC2)nc2ccccn2c1=O)S(=O)(=O)c1ccc(Cl)cc1,0.1,0.2,-17.2,41.0*,-9.5,-0.9,99.3,
C=CCN(C(=O)c1csnn1)C(C(=O)NCc1ccc(F)cc1)c1cccs1 (stereo not drawn),2.5,·,10.3,1.0,-13.5,·,·,
COc1ccc(NC(=O)c2ccc(COCC(F)(F)C(F)F)cc2)cc1OC,-0.9,0.3,12.9,0.0,-6.3,·,·,
Cc1ccc(NC(=O)c2cncc(Br)c2)nc1,1.9,·,-6.0,0.0,-0.2,·,·,
Cc1ccc(NC(=S)Nc2ccc(Cl)c(Cl)c2)c(OC(F)F)c1,-1.8,0.1,13.7,6.0,-4.9,·,·,
CN(C(=O)CCN1C(=O)/C(=C/c2ccccc2)SC1=S)C1CCS(=O)(=O)C1 (stereo not drawn),-6.0,·,-22.6,72.0*,24.3,0.4,99.0,
COC(=O)c1ccc(NC(=O)CSc2nncn2-c2ccccn2)cc1,-1.4,·,30.5,1.0,-0.5,·,·,
CC(=O)N/N=C(\C)c1ccc2c(c1)OCCO2,28.9,0.6,5.2,72.0*,-3.8,-4.0,96.2,
O=C(COC(=O)CC12CC3CC(CC(C3)C1)C2)Nc1cccnc1Cl,-10.6,-0.3,-11.0,3.0,-11.2,·,·,
Cc1ccc(S(=O)(=O)N2CCC(C(=O)OCCOc3cccc(C)c3)CC2)cc1,·,·,-5.9,0.0,·,·,·,
Cc1cccnc1NC(=O)CNC(=O)C1CCCCC1,·,·,-10.4,0.0,·,·,·,
COc1cccc2cc(-c3nc4ccccc4[nH]3)c(=O)oc12,8.0,·,-15.2,0.0,2.6,·,·,
O=C(CSc1nnc(-c2ccco2)o1)c1ccccc1,0.3,1.1,14.9,1.0,14.0,·,·,
Cc1cc(C(C)(C)C)cc(S(=O)(=O)NCCO)c1C,7.1,1.3,3.1,99.0*,2.5,-5.0,100.0,
O=C(NC(=S)Nc1ccc(CN2CCOCC2)cc1)c1ccco1,2.6,0.3,28.5,0.0,-1.7,·,·,
COc1ccc(CC(=O)NCc2ccc3c(c2)cc(C)n3C)cc1OC,-5.5,0.2,27.9,0.0,?,2.5,97.3,
